Reference: article PMC7862700, “An all-to-all approach to the identification of sequence-specific readers for epigenetic DNA modifications on cytosine”

Assays:
Test in all cases: DAPPL (digital affinity profiling via proximity ligation, sequencing); 10 mM Tris-HCl pH 7.5, 50 mM NaCl, 1 mM DTT, 4% glycerol, room temperature, 30 min; GST-TFs on glutathione beads, 16-mer random dsDNA library, 0.1% formaldehyde crosslink after washing; high values mean tight binding
Conditions in all cases: protein: recombinant; tags: N-terminal GST; dsDNA, one strand shown
FEV = molecular target: T1, FEV (Homo sapiens, UniProt Q99581 1-238)
T1 sequence: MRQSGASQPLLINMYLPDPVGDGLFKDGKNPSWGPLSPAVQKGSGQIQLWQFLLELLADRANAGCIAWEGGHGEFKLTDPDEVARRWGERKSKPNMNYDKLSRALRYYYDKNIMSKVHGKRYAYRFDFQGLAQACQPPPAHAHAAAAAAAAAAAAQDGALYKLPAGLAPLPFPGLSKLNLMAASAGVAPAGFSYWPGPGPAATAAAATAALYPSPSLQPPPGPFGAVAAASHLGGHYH
Procedure, shortened: (§1)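 The binding signal reported is, for every hexamer, its read frequency for a factor over its read frequency for the tag-only sample. Reads came from pools of yeast-expressed, GST-fused human transcription factors on glutathione beads, barcoded with DNA and mixed with that sample, which were incubated with 200 nmole of a random double-stranded 16-mer DNA library in Tris/NaCl/DTT/glycerol buffer at room temperature for 30 min. After washing, the pools were crosslinked with 0.1% formaldehyde, proximity-ligated with BsaI/T4 ligase for 1 h at 37 °C, PCR-amplified and sequenced on an Illumina NextSeq500.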

ETV5 = ETV5 (Homo sapiens, UniProt P41161 1-510)
Procedure, shortened: as §1

SPIC = molecular target: T2, SPIC (Homo sapiens, UniProt Q8N5J4 1-248)
T2 sequence: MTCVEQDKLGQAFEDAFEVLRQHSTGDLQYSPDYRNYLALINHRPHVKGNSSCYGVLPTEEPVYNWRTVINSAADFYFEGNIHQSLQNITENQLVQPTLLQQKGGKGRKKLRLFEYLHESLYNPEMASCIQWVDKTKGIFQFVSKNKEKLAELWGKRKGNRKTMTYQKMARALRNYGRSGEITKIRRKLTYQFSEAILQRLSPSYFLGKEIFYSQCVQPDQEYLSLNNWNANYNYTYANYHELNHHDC
Procedure, shortened: as §1

ELF4 = ELF4 (Homo sapiens, UniProt Q99607 1-663)
Procedure, shortened: as §1

ELK4 = molecular target: T3, ELK4 (Homo sapiens, UniProt P28324-2 1-405)
T3 sequence: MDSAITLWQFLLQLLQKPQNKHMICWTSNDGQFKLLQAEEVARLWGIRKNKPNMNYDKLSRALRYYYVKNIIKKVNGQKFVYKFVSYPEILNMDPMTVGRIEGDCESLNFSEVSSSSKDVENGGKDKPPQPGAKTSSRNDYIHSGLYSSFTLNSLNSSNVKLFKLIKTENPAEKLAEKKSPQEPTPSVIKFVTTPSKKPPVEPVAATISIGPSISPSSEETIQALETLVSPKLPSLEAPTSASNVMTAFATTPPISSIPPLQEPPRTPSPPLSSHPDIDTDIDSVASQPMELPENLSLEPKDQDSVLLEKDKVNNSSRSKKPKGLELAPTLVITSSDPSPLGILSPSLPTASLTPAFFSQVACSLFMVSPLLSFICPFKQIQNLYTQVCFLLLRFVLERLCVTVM
Procedure, shortened: as §1

ETV2 = molecular target: T4, ETV2 (Homo sapiens, UniProt O00321 1-342)
T4 sequence: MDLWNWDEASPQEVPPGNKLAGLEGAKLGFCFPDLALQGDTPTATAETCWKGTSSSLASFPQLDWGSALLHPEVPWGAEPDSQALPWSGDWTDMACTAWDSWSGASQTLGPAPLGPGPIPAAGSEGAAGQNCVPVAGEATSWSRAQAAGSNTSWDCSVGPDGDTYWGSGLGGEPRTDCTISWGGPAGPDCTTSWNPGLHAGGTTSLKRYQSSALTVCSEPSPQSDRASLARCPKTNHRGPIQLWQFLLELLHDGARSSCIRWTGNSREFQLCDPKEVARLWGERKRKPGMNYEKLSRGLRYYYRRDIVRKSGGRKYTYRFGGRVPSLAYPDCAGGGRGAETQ
Procedure, shortened: as §1

ELF3 = molecular target: T5, ELF3 (Homo sapiens, UniProt P78545 1-371)
T5 sequence: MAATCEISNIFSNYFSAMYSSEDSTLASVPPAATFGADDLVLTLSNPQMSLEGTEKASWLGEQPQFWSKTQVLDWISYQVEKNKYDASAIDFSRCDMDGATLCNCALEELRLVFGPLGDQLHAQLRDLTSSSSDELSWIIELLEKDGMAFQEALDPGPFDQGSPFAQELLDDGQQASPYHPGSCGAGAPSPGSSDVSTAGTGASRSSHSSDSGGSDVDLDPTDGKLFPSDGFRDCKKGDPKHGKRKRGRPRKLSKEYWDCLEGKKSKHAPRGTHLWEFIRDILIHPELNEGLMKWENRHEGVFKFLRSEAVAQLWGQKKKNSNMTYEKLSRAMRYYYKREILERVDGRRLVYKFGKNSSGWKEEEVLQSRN
Procedure, shortened: as §1

ETV1 = ETV1 (Homo sapiens, UniProt P50549 1-477)
Procedure, shortened: as §1

ERF = molecular target: T6, ERF (Homo sapiens, UniProt P50548 1-548)
T6 sequence: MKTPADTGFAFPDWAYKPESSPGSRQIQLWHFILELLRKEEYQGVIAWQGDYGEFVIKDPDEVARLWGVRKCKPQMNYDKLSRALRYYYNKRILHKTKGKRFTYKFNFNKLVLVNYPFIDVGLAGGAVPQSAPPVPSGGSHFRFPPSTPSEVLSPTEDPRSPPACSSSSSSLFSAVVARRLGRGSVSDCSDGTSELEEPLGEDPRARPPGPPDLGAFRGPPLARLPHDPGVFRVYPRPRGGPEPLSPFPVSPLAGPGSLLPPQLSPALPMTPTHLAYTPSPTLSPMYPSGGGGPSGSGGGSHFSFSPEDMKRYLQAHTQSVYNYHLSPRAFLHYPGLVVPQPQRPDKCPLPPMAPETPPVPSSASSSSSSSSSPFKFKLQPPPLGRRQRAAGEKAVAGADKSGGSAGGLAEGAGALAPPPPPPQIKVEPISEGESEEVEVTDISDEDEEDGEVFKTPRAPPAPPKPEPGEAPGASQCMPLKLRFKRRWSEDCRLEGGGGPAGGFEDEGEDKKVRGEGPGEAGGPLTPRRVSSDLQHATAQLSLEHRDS
Procedure, shortened: as §1

ETV3L = molecular target: T7, ETV3L (Homo sapiens, UniProt Q6ZN32 1-361)
T7 sequence: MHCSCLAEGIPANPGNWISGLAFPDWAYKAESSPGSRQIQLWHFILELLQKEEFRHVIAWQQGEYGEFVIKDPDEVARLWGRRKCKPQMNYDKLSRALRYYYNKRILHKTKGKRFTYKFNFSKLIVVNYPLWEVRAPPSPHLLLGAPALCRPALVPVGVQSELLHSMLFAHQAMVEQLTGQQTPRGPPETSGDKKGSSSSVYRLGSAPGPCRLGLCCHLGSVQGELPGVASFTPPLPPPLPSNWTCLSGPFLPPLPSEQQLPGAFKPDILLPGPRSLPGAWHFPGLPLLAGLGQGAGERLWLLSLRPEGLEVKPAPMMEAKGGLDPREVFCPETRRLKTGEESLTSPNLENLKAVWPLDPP
Procedure, shortened: as §1

ETS2 = molecular target: T8, ETS2 (Homo sapiens, UniProt P15036 1-469)
T8 sequence: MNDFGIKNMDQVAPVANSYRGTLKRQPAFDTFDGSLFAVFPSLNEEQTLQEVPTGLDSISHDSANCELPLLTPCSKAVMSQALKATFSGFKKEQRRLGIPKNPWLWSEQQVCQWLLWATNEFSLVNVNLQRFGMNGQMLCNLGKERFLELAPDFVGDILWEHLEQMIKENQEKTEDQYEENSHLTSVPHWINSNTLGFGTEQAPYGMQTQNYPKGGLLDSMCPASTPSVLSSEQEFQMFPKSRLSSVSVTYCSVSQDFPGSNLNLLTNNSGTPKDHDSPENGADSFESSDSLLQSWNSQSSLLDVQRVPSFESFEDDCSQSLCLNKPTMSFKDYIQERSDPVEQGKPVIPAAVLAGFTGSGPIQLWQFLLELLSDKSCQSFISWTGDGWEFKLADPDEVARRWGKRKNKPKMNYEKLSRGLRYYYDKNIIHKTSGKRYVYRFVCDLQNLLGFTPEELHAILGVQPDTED
Procedure, shortened: as §1

SPDEF = molecular target: T9, SPDEF (Homo sapiens, UniProt O95238 1-335)
T9 sequence: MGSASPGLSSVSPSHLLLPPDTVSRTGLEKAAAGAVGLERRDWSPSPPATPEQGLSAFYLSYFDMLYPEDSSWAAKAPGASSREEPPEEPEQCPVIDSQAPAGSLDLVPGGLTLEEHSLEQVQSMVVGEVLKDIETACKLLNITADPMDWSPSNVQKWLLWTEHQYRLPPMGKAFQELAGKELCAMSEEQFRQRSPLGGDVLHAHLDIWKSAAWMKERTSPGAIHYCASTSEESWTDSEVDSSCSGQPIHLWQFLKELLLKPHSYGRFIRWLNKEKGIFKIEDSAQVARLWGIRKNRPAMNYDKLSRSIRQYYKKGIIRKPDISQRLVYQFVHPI
Procedure, shortened: as §1

ETV7 = molecular target: T10, ETV7 (Homo sapiens, UniProt Q9Y603 1-341)
T10 sequence: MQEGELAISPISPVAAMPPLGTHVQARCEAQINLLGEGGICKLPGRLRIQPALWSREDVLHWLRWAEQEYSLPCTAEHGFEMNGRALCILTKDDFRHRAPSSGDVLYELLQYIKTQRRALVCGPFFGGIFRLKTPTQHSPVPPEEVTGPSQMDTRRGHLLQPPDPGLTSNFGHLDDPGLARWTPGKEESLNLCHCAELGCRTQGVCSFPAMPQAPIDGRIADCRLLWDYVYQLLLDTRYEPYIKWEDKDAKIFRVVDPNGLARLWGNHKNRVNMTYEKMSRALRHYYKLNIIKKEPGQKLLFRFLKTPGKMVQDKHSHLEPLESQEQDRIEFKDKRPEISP
Procedure, shortened: as §1

ELF5 = molecular target: T11, ELF5 (Homo sapiens, UniProt Q9UKW6-2 1-255)
T11 sequence: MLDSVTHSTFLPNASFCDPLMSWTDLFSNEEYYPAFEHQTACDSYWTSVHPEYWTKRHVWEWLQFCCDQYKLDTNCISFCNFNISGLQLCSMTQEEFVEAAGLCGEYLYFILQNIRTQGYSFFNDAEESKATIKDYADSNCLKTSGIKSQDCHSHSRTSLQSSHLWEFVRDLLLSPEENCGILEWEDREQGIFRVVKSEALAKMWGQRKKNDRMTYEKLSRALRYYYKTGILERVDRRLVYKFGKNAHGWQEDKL
Procedure, shortened: as §1

ETV3 = molecular target: T12, ETV3 (Homo sapiens, UniProt P41162-2 1-143)
T12 sequence: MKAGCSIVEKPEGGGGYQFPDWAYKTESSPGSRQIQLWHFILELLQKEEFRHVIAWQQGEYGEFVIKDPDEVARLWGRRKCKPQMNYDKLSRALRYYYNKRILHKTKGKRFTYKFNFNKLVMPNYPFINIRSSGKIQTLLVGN
Procedure, shortened: as §1

ETV6 = ETV6 (Homo sapiens, UniProt P41212 1-452)
Procedure, shortened: as §1

Chain of ETV5 (P41161 whole entry): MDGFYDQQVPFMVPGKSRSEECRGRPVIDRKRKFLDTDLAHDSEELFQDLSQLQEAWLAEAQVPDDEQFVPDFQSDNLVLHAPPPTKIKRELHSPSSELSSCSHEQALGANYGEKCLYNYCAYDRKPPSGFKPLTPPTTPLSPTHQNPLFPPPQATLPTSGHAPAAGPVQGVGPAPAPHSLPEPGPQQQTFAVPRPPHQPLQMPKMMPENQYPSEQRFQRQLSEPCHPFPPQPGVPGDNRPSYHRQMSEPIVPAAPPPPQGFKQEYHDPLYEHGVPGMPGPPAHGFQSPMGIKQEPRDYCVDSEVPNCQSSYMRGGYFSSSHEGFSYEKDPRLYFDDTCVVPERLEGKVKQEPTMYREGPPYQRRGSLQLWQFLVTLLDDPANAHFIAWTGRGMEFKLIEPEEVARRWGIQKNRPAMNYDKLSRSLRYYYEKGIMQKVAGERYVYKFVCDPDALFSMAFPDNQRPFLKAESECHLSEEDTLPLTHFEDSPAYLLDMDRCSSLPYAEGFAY
Chain of ELF4 (Q99607 whole entry): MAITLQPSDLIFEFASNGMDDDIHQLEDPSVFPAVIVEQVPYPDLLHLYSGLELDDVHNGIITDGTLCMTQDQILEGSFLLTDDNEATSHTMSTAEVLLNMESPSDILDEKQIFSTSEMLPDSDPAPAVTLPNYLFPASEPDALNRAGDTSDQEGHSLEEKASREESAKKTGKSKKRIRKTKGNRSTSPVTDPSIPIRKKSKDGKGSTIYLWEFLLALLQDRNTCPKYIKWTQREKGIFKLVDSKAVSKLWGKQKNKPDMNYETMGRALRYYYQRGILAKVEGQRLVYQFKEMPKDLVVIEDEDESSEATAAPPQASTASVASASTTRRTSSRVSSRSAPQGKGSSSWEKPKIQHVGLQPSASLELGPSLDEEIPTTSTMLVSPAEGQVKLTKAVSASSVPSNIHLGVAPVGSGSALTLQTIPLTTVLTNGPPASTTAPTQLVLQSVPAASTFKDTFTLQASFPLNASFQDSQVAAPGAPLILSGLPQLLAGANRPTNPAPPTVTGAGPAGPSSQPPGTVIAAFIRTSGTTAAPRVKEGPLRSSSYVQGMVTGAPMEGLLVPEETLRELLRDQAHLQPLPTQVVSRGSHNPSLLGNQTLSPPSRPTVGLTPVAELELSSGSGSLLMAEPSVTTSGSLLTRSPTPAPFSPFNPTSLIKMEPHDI
Chain of ETV6 (P41212 whole entry): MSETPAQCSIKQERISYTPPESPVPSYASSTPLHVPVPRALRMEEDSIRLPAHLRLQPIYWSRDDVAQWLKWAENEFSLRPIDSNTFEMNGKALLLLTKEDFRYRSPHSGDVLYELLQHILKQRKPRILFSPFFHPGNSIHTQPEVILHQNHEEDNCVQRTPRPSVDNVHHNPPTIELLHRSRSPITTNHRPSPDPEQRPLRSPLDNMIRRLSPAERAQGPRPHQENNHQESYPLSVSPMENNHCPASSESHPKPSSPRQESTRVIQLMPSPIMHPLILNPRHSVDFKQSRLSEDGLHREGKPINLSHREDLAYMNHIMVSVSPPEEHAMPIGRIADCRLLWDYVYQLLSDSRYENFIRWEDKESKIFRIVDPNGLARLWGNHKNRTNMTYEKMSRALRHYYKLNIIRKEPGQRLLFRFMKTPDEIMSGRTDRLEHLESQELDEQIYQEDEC
Chain of ETV1 (P50549 whole entry): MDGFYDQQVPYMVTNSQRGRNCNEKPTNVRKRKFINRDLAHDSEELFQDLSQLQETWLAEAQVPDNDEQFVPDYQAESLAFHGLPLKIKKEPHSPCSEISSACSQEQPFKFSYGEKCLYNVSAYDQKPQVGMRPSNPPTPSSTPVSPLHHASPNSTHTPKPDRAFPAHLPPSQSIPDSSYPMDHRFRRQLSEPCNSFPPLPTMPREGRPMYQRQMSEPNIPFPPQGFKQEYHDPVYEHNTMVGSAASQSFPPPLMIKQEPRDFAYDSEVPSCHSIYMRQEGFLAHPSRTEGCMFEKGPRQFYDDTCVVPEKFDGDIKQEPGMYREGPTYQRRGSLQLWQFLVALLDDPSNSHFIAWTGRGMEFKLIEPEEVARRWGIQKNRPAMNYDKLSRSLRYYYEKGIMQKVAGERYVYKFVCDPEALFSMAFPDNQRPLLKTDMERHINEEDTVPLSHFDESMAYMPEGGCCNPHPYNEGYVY

Row | Sequence | binding signal (FEV) | binding signal (ETV5) | binding signal (SPIC) | binding signal (ELF4) | binding signal (ELK4) | binding signal (ETV2) | binding signal (ELF3) | binding signal (ETV1) | binding signal (ERF) | binding signal (ETV3L) | binding signal (ETS2) | binding signal (SPDEF) | binding signal (ETV7) | binding signal (ELF5) | binding signal (ETV3) | binding signal (ETV6)
1 | CGTCCG | 1.48 fold enrichment (6-mer frequency, TF over GST control) | 1.23 fold enrichment (6-mer frequency, TF over GST control) | 1.37 fold enrichment (6-mer frequency, TF over GST control) | 1.26 fold enrichment (6-mer frequency, TF over GST control) | 1.17 fold enrichment (6-mer frequency, TF over GST control) | 1.16 fold enrichment (6-mer frequency, TF over GST control) | 1.26 fold enrichment (6-mer frequency, TF over GST control) | 1.38 fold enrichment (6-mer frequency, TF over GST control) | 1.32 fold enrichment (6-mer frequency, TF over GST control) | 1.19 fold enrichment (6-mer frequency, TF over GST control) | 1.28 fold enrichment (6-mer frequency, TF over GST control) | 1.48 fold enrichment (6-mer frequency, TF over GST control) | 1.37 fold enrichment (6-mer frequency, TF over GST control) | 1.44 fold enrichment (6-mer frequency, TF over GST control) | 1.22 fold enrichment (6-mer frequency, TF over GST control) | 1.34 fold enrichment (6-mer frequency, TF over GST control)
2 | CACATA | 1.1 fold enrichment (6-mer frequency, TF over GST control) | 1.1 fold enrichment (6-mer frequency, TF over GST control) | 1.07 fold enrichment (6-mer frequency, TF over GST control) | 1.1 fold enrichment (6-mer frequency, TF over GST control) | 1.07 fold enrichment (6-mer frequency, TF over GST control) | 1.18 fold enrichment (6-mer frequency, TF over GST control) | 1.11 fold enrichment (6-mer frequency, TF over GST control) | 1.05 fold enrichment (6-mer frequency, TF over GST control) | 1.17 fold enrichment (6-mer frequency, TF over GST control) | 1.19 fold enrichment (6-mer frequency, TF over GST control) | 1.1 fold enrichment (6-mer frequency, TF over GST control) | 1.11 fold enrichment (6-mer frequency, TF over GST control) | 1.03 fold enrichment (6-mer frequency, TF over GST control) | 1.05 fold enrichment (6-mer frequency, TF over GST control) | 1.09 fold enrichment (6-mer frequency, TF over GST control) | 1.1 fold enrichment (6-mer frequency, TF over GST control)
3 | CCGTCA | 1.19 fold enrichment (6-mer frequency, TF over GST control) | 1.23 fold enrichment (6-mer frequency, TF over GST control) | 1.13 fold enrichment (6-mer frequency, TF over GST control) | 1.26 fold enrichment (6-mer frequency, TF over GST control) | 1.31 fold enrichment (6-mer frequency, TF over GST control) | 1.24 fold enrichment (6-mer frequency, TF over GST control) | 1.35 fold enrichment (6-mer frequency, TF over GST control) | 1.22 fold enrichment (6-mer frequency, TF over GST control) | 1.08 fold enrichment (6-mer frequency, TF over GST control) | 1.28 fold enrichment (6-mer frequency, TF over GST control) | 1.28 fold enrichment (6-mer frequency, TF over GST control) | 1.38 fold enrichment (6-mer frequency, TF over GST control) | 1.26 fold enrichment (6-mer frequency, TF over GST control) | 1.22 fold enrichment (6-mer frequency, TF over GST control) | 1.19 fold enrichment (6-mer frequency, TF over GST control) | 1.25 fold enrichment (6-mer frequency, TF over GST control)
